A selection: hits, their analogues and other compounds. The true share with any hit is near 2.4%.
Pol iota inh: qHTS for Inhibitors of Polymerase Iota | DNA polymerase iota (Homo sapiens), Q9UNA4 | Pol iota fluorescent replication assay, 10 min | hit rate 1% among 390,000 | Potency, µM (highest dose often 115 µM), usual class: inhibitors
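Fluorescent replication assay read twice, at 0 min and 10 min after adding 50 nM (final) substrate. Enzyme (10 nM) and compounds were first incubated 15 min at room temperature; enzyme-free buffer wells were negative controls.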
TDP1 inh: qHTS Assay for Inhibitors of Tyrosyl-DNA Phosphodiesterase (TDP1); Tyrosyl-DNA phosphodiesterase 1 (Homo sapiens), Q9NUW8; Potency, µM (doses to about 130 µM), hits mostly inhibitors; recombinant TDP1, AlphaScreen DNA substrate cleavage; hit rate 0.28% among 350,000; AID 485290, 2010; further: nearly all actives have a fitted effect of over 40% in size
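E. coli-derived human Tdp1, 1 nM final. Cpd preinc 15 min RT; substrate 15 nM final, 5 min RT; AS bead mix 10 ug/ml final, 10 min RT. Signal loss = tyrosine-FITC cleavage. No-enzyme wells = max signal.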
Pol eta inh-1: qHTS for Inhibitors of Polymerase Eta. Potency, µM (titrated, usually from 114 µM), actives largely listed as inhibitors. recombinant Pol eta, fluorescent DNA replication assay. DNA polymerase eta (Homo sapiens), Q9Y253. hit rate 1.2% among 390,000
Target sequence (Q9Y253 whole entry, looked up): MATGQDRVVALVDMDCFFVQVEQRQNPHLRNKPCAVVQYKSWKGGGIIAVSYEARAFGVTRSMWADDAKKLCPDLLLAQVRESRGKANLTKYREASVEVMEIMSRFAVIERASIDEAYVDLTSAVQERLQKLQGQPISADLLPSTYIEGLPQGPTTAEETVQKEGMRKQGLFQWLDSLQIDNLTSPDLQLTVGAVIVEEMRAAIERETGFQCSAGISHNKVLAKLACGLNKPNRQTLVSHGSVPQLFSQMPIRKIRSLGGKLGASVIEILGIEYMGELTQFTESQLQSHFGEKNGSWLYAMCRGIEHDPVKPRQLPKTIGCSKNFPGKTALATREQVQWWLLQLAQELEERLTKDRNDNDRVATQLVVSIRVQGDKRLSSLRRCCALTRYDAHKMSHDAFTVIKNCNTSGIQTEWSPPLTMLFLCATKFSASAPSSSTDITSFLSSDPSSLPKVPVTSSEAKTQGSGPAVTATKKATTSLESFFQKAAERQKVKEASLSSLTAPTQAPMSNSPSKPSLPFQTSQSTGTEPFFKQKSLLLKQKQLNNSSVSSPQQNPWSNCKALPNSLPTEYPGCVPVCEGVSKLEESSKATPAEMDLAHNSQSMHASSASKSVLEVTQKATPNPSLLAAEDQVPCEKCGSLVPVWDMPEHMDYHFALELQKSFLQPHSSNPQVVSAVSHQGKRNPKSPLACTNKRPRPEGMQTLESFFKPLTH
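Pol eta (10 nM) was preincubated with compounds for 15 min at room temperature, after which fluorescent replication substrate (50 nM final) was added to start the reaction. Fluorescence was read kinetically at 0 and 10 min.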
Pol beta inh-1: qHTS Assay for Inhibitors of DNA Polymerase Beta. P06746. Pol beta primer extension/strand displacement, fluorescence kinetic. Potency, µM (doses to about 114 µM), most hits filed as inhibitors. hit rate 1.3% among 340,000. AID 485314, 2010
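Homogeneous kinetic assay of primer extension and strand displacement by 10 nM Pol beta, preincubated 15 min at room temperature with compound before 50 nM substrate (final) was added. Read at 0 and 10 min; four-parameter Hill fit.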
Pol kappa inh-1: qHTS for Inhibitors of Polymerase Kappa | hit rate 0.53% among 400,000 | Potency, µM (series often up to 107 µM), actives largely listed as inhibitors | purified Pol kappa, fluorescent DNA synthesis assay, 10 min | AID 588579, 2011
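50 nM final substrate added after 15 min RT preincubation of 10 nM Pol kappa with compound; fluorescence read at 0 and 10 min.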
Pol beta inh-2: Inhibitors of DNA Polymerase Beta: Hit validation | shares compounds with Pol beta inh-1 | Pol beta primer extension/strand displacement, fluorescence kinetic | Potency, µM, usual class: inhibitors | hit rate 87% among 250; calls by dose curve
Klenow counter: Inhibitors of DNA Polymerase Beta: Hit Validation in Klenow Fragment Assay | 250 tested, under 10 active | shares compounds with Pol beta inh-1 | Klenow exo- polymerase counter-screen, fluorescent DNA substrate | activity change, negative = inhibition, % at 57.1 µM
HIV RT counter: Inhibitors of DNA Polymerase Beta: Hit Validation in HIV-RT Assay. shares compounds with Pol beta inh-1. HIV-1 RT polymerase activity, counter-screen. activity % (negative = inhibition, positive = activation), % at 57.1 µM. AID 540301, 2011. 250 tested, under 10 active
POLB inh gel: Inhibitors of DNA Polymerase Beta: Hit Validation in Radiolabeled Extension Assay. shares compounds with Pol beta inh-1. radiolabeled primer extension gel assay, phosphorimager. inhibition, % at 10 µM. hit rate 91% among 110;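 active means inhibition at 10 µM of 30% or more; inconclusive means no clear call, values can overlap the other calls; inactive means inhibition at 10 µM under 30%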
POLI cherry-pick: qHTS for Inhibitors of Polymerase Iota: Confirmatory Assay for Cherry-picked Compounds; Pol iota primer extension, TAMRA/BHQ fluorescence; shares compounds with Pol kappa inh-1; Potency, µM, hits mostly inhibitors; hit rate 77% among 1,500
Pol kappa inh-2: qHTS for Inhibitors of Polymerase Kappa: Confirmatory Assay for Cherry-picked Compounds. shares compounds with Pol eta inh-1. purified Pol-kappa, fluorescent strand-displacement substrate. Potency, µM, usual class: inhibitors. hit rate 76% among 920. AID 720501, 2013
Pol eta inh-2: qHTS for Inhibitors of Polymerase Eta: Confirmatory Assay for Cherry-picked Compounds; shares compounds with Pol eta inh-1; Pol eta primer extension, TAMRA/BHQ fluorescence, 10 min; Potency, µM, usual class: inhibitors; hit rate 64% among 2,600; AID 720502, 2013
Each line names hits and unclear results; the compound was inactive in the other large screens (follow-up assays come after a bar, where shown). Unless noted, the call rests on the fitted dose curve; in most records, active means well fitted curve in the direction sought with a large enough effect; inconclusive means small, poorly fitted or top-dose-only effect, or another doubt; inactive means no such curve, though single readings can be large; an effect the other way counts as inactive or inconclusive.

O=C(CSc1nnc2scc(-c3ccccc3)n12)Nc1nsc(-c2ccccc2)n1	Pol iota inh inconclusive, Pol eta inh-1 inconclusive, Pol beta inh-1 inconclusive | POLI cherry-pick 37.7
COCCn1c(C)cc(C(=O)COC(=O)c2cc3c(s2)CCC3)c1C	Pol iota inh inconclusive, Pol eta inh-1 8.9µM, Pol beta inh-1 10µM, Pol kappa inh-1 40µM (no result: TDP1 inh) | Pol beta inh-2 32 | Klenow counter inactive | HIV RT counter inactive | POLB inh gel 84 | POLI cherry-pick 38 | Pol eta inh-2 67
Cc1ccc2nc(/C(C#N)=C\c3ccc(Oc4ccc(C(F)(F)F)cc4[N+](=O)[O-])cc3)[nH]c2c1	Pol eta inh-1 inconclusive, Pol beta inh-1 7.1µM (no result: TDP1 inh) | Pol beta inh-2 14 | Klenow counter inactive | HIV RT counter inactive | POLI cherry-pick 42
COC(=O)c1c(NC(=O)COC(=O)c2ccc(NC(=O)CC#N)cc2)sc2c1CCCCC2	Pol iota inh 14µM, Pol eta inh-1 28µM, Pol beta inh-1 8.9µM, Pol kappa inh-1 50µM | Pol beta inh-2 6.3 | Klenow counter inactive | HIV RT counter inactive | POLI cherry-pick 24 | Pol kappa inh-2 17 | Pol eta inh-2 30
O=c1c(CO)cc(CO)cc(CO)c1O	Pol iota inh inconclusive (no result: TDP1 inh)
CCOc1ccc(S(=O)(=O)Nc2ccccc2C(=O)N2CCCC2)cc1	none
CC(C)(C)c1ccc(Nc2nc(C#N)nc(NC3CCCC3)n2)cc1	none (no result: Pol iota inh, Pol eta inh-1, Pol beta inh-1, Pol kappa inh-1)
Cc1ccc(/C=C/C(=O)N2CCN(S(=O)(=O)c3cccs3)CC2)o1	none
Cc1nc2cc(-c3ccsc3-n3c(C)ccc3C)[nH]n2c(=O)c1Cl	Pol iota inh inconclusive, Pol eta inh-1 25µM, Pol beta inh-1 10µM, Pol kappa inh-1 inconclusive (no result: TDP1 inh) | Pol beta inh-2 28 | Klenow counter inactive | HIV RT counter inactive | POLB inh gel 74 | Pol kappa inh-2 30 | Pol eta inh-2 30
N#C/C(=C\c1ccc(OCc2ccc(Br)cc2)cc1)C(=O)Nc1cccc(C(=O)O)c1	TDP1 inh 22µM, Pol eta inh-1 inconclusive, Pol beta inh-1 8.9µM | Pol beta inh-2 16 | Klenow counter inactive | HIV RT counter inactive | POLI cherry-pick 67
COc1cc(NC(=O)C(C)C)ccc1NC(=O)c1ccco1	none
CN(C)c1ccc(/C=C2\C(=O)/C(=C\c3ccc(N(C)C)cc3)c3ccccc32)cc1	none (no result: TDP1 inh, Pol eta inh-1, Pol beta inh-1)
Cc1ccc(NC(=O)COC(=O)c2ccc(S(=O)(=O)NCc3ccco3)cc2)cc1	none (no result: Pol beta inh-1)
Cc1ccc(S(=O)(=O)N(CC(=O)O)Cc2ccco2)cc1	Pol iota inh 28µM, TDP1 inh 22µM, Pol eta inh-1 18µM, Pol beta inh-1 inconclusive, Pol kappa inh-1 inconclusive | POLI cherry-pick 67 | Pol eta inh-2 19
CSc1nc(SCC(=O)O)c2sc3nc(-c4ccccc4)c4c(c3c2n1)CCC4	Pol iota inh inconclusive, TDP1 inh inconclusive, Pol eta inh-1 inconclusive, Pol beta inh-1 2.5µM, Pol kappa inh-1 inconclusive | Pol beta inh-2 4 | Klenow counter inconclusive | HIV RT counter inactive | POLI cherry-pick 15 | Pol eta inh-2 67
Cc1ccc2nc(/C(C#N)=C/c3ccc(-c4cccc([N+](=O)[O-])c4)o3)[nH]c2c1	Pol iota inh 10µM, Pol eta inh-1 inconclusive, Pol beta inh-1 5µM | Pol beta inh-2 5.6 | Klenow counter inactive | HIV RT counter inactive | POLI cherry-pick inconclusive | Pol eta inh-2 76
O=C(c1ccc2c(c1)N(Cc1ccc(F)cc1)CCS2)N1CCN(c2ccccc2)CC1	none
COc1ccc(CCNC(=O)c2nnn(CC(=O)Nc3ccc(C)cc3C)c2N)cc1OC	Pol iota inh 35µM, Pol eta inh-1 inconclusive, Pol beta inh-1 0.56µM | Pol beta inh-2 25 | Klenow counter inactive | HIV RT counter inactive | POLB inh gel 52 | POLI cherry-pick inconclusive
COc1cc(/C=C2\C(=N)N3N=C(C(C)C)SC3=NC2=O)ccc1OCCOc1ccc(NC(C)=O)cc1	none (no result: TDP1 inh)
Cc1cccc(OCCCSc2nc(-c3ccc(C(C)(C)C)cc3)nc3cc(=O)[nH]n23)c1C	Pol iota inh inconclusive (no result: Pol eta inh-1)
CC(C)C(=O)Nc1cccc(-c2nc3ccccc3o2)c1	Pol beta inh-1 inconclusive
CC[n+]1c(/C=C/N(C)c2ccccc2)oc2ccc(Cl)cc21	none
Cc1ccc(C(CCN(Cc2ccccc2)C(=O)c2ccco2)c2ccco2)cc1 (stereo not drawn)	Pol iota inh 20µM, Pol eta inh-1 18µM, Pol beta inh-1 10µM, Pol kappa inh-1 50µM | Pol beta inh-2 16 | Klenow counter inactive | HIV RT counter inactive | Pol eta inh-2 85

Bioassay records deposited in PubChem BioAssay by National Center for Advancing Translational Sciences (NCATS).
